Compounds with a hit are over-represented: about 4% of the library has one in this group of screens.
CCHFV vOTU inh – blocks the CCHF virus ovarian tumor domain protease; inhibition, % at 11.5 µM; CCHFV vOTU protease, Pep-AMC fluorescence; 0.55% of 370,000 active; AID 651958
GDH-TPI inh – inhibits GDH-TPI coupling enzymes, artifact for Mtb FBA screen. GDH-TPI coupled enzyme counterscreen, NADH absorbance. inhibition, % at 4.8 µM. 1.2% of 360,000 active
Mtb FBA inh – inhibitors of M. tuberculosis fructose-bisphosphate aldolase | P9WQA3 | purified M. tuberculosis FBA, fluorescence read-out | inhibition, % at 1 µM | 2.3% of 360,000 active | AID 588726; in the data active = inhibition above about 27%
Target sequence (P9WQA3 whole entry, looked up): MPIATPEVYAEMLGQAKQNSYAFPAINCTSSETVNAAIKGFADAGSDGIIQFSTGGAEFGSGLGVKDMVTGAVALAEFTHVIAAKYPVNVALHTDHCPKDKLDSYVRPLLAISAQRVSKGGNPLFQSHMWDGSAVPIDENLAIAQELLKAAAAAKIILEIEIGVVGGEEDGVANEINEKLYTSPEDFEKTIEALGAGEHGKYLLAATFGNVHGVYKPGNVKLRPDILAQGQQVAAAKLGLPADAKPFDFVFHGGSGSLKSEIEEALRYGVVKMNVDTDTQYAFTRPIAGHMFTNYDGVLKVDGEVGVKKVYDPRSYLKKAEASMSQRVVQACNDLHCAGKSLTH
MazF activator – MazEF (E. coli) toxin RNase activation; P0AE70; FAM/BHQ RNA-DNA oligo cleavage fluorescence, 5 h; activation, % at 20 µM; 0.32% of 350,000 active; AID 504720; in the data active = activation above about 50%
Target sequence (P0AE70 whole entry, looked up): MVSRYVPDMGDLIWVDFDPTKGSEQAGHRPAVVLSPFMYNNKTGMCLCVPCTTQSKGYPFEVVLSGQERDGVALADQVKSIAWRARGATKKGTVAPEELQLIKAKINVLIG
Mtb betalactam – beta-lactam sensitization of Mtb H37Rv. M. tuberculosis H37Rv growth with meropenem, percent inhibition. inhibition, % at 25 µM. 0.27% of 330,000 active. AID 434955; call rule not given here;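 note: growth measured after seven days incubation then overnight dye step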
Of the large screens only hits and unclear results are named; the others gave an inactive call. Cut-off read from the data, not from the text of the source, unless noted: active = inhibition above about 30%; inactive = the rest.

Nc1ccccc1SCc1cn2cccnc2n1	none
O=C(OC12CCCN(C1)/C(=C/c1cccc(Cl)c1)C2)c1ccno1 (stereo not given)	none (no result: GDH-TPI inh, Mtb FBA inh, MazF activator, Mtb betalactam)
CC(COc1cccc(C#N)c1)CN1CCC(C(O)(c2ccccc2)c2ccccc2)CC1 (stereo not given)	none (no result: GDH-TPI inh, Mtb FBA inh, MazF activator, Mtb betalactam)
CCOC(=O)COc1cc(OCC(=O)OCC)c2c3c(c(=O)oc2c1)CCCC3	Mtb FBA inh 159.7
COc1cccc2sc(Nc3nc4ccc(NC(C)=O)cc4s3)nc12	Mtb FBA inh 89
Cc1ccc(/C=N/Nc2nncc(-c3ccccc3)n2)o1	GDH-TPI inh 44
CC(C)(C)OC(=O)C[C@@H]1C/C=C\C[C@@H](CC(=O)N[C@H](CO)Cc2ccccc2)C(=O)NC[C@H](c2ccccc2)OC1=O	none
COc1ccc(OC)c(-n2c(O)c(/C=C3\C=Nc4ccccc43)c(=O)[nH]c2=O)c1	none
COc1ccccc1-c1coc2c(CN3CCC(C)CC3)c(O)ccc2c1=O	Mtb FBA inh 149
C/C(=N\Nc1ccccn1)c1ccc(Br)s1	GDH-TPI inh 37.9
Clc1ccc(-c2ccc(C=Nc3ccc(N4CCOCC4)cc3)o2)cc1	GDH-TPI inh 32
Cc1ccc(-c2ccc(/C=N/NC(=O)CN3CCCC3)o2)cc1Cl	none
COC(=O)[C@]12C[C@H](CC(=O)NCc3cccc(C(F)(F)F)c3)C(=O)N(Cc3ccc4c(c3)OCO4)C1=C[C@H](C(C)C)O[C@@H]2C1CC1	none (no result: GDH-TPI inh, Mtb FBA inh, MazF activator, Mtb betalactam)
O=C(N=C1N(CC2CC2)CC2(C=C3CCCCC3n3c(=O)n(-c4ccccc4)c(=O)n32)N1C(=O)OCc1ccccc1)c1ccccc1 (stereo not given)	none (no result: GDH-TPI inh, Mtb FBA inh, MazF activator, Mtb betalactam)
CCOc1ccc(/C=N/NC(=O)C(=O)NCc2ccco2)cc1	GDH-TPI inh 33
O=C(N=c1ccn(-c2nc3ccccc3nc2NS(=O)(=O)c2ccccc2)cc1)c1cccs1	MazF activator 413
Cc1cccc(-n2c(O)c(/C=N/NC(=O)c3ccccc3Cl)c3ccccc3c2=O)n1	GDH-TPI inh 35
COc1ccc(-c2ccnc3nc(Sc4ncc(C(F)(F)F)cc4Cl)nn23)cc1	Mtb FBA inh active
CCc1nn(CC(=O)NCCCN2CCOCC2)c(=O)c2cc3c(OC)cccc3n12	Mtb FBA inh 112.4 (no result: Mtb betalactam)
CCN(CC)C(=O)c1sc2nc(-c3ccccn3)[nH]c(=O)c2c1C	none
COc1ccc(OC)c(-c2cc(C(=O)Nc3cc(C)n(Cc4ccc(Cl)cc4)n3)no2)c1	none
COc1ccc(C(=O)c2oc3ccc(OC)cc3c2NC(C)=O)cc1	none
CSc1nc2nc(Cl)c(Cl)nc2[nH]1	GDH-TPI inh 37.2, Mtb FBA inh active (no result: Mtb betalactam)
Cc1cc(OCc2ccccc2)ccc1/C(O)=C1/C(=O)C(=O)N(Cc2cccnc2)C1c1ccncc1 (stereo not given)	GDH-TPI inh 38
CCC1S/C(=N/N=C/c2ccco2)N(Cc2ccc(F)cc2)C1=O (stereo not given)	GDH-TPI inh 33.8
O=C(Nc1ccc2c(c1)Cc1ccccc1-2)NC1CCCCN(Cc2cccc(Cl)c2)C1=O (stereo not given)	none (no result: GDH-TPI inh, Mtb FBA inh, MazF activator, Mtb betalactam)
O=C(O)c1cc(-c2ccco2)nc2ccccc12	Mtb FBA inh 181
COc1ccc2nc(NC(=O)CCn3cccc3)sc2c1	none
O=C(NNC(=S)Nc1ccc(Br)cc1)c1cccnc1	none
Cn1cccc1/C=C1\SC(=S)N(NC(=O)c2ccccc2O)C1=O	GDH-TPI inh 33
Cc1nc2c(C)cccn2c(=O)c1NC(=O)c1ccc(Br)o1	GDH-TPI inh 33
COc1cccc(C2C(C(=O)c3ccc(C)o3)=C(O)C(=O)N2c2cc(C)on2)c1 (stereo not given)	none
CC1(C)Oc2ccc(C(=O)N3CCCC3)cc2NC1=O	none (no result: GDH-TPI inh, Mtb FBA inh, MazF activator, Mtb betalactam)
O=S(=O)(c1ccccc1)n1ccc(-c2cnc(-c3ccccc3)s2)n1	none
COC(=O)C1=C(C)N(CCc2c[nH]c3ccc(OC)cc23)C(=O)C1	none
O=C(N/N=C\C=C\c1ccc2c(c1)OCO2)C1COc2cc3ccccc3cc2O1 (stereo not given)	GDH-TPI inh 49
CC(C)[C@H](NC(=O)c1ccccc1)C(=O)N1CCC[C@H]1C(=O)NCCc1ccccc1Cl	none (no result: GDH-TPI inh, Mtb FBA inh, MazF activator, Mtb betalactam)
NS(=O)(=O)c1ccc(NC(=S)NC(=O)/C=C/c2ccco2)cc1	none
COc1ccccc1N=Cc1c(O)n(C)c(=O)n(C)c1=O	none
COc1ccc(NS(=O)(=O)c2ccc3c(c2)n(C)c(=O)n3C)cc1	none
N#Cc1nc(-c2ccc(Cl)cc2)oc1N1CCCCC1	Mtb FBA inh active
COc1cc(/C=N/NC(=O)c2nnn(-c3nonc3N)c2C(C)C)ccc1O	GDH-TPI inh 32
CC(=O)NC(CSC(CC(=O)c1ccco1)c1ccc(C)cc1)C(=O)O (stereo not given)	GDH-TPI inh 31, MazF activator 249
Cc1ccc(CN2C(=O)N/C(=C\c3ccc(-c4ccc(C(=O)O)cc4C)o3)C2=O)cc1	none (no result: Mtb betalactam)
COc1ccccc1-c1nnc(-c2ccc(C)cc2)o1	none
Cc1cc2cc(C(c3nnnn3Cc3ccco3)N3CCc4ccccc43)c(=O)[nH]c2cc1C (stereo not given)	MazF activator 79.2
O=C1NC(=O)/C(=C\c2ccc(Oc3cnccn3)cc2)S1	none
CC(C)[C@H](NC(=O)CC1CCCC1)C(=O)N1CCC[C@H]1C(=O)NCc1ccccc1	none (no result: GDH-TPI inh, Mtb FBA inh, MazF activator, Mtb betalactam)
CN[C@H]1C[C@H]2c3[nH]c4cccc(-c5ccc6c(c5)OCO6)c4c3CCN2C[C@H]1[C@H](C)O	none (no result: GDH-TPI inh, Mtb FBA inh, MazF activator, Mtb betalactam)
CC[C@H](CCC(=O)N(c1ccccc1)c1ccccc1)C1CC1	none (no result: GDH-TPI inh, Mtb FBA inh, MazF activator, Mtb betalactam)
O=C1CCCC2=C1C1(CCCCC1)N=C(Nc1nc3ccccc3o1)N2	GDH-TPI inh 51
CCOC(=O)C1=C(C)N=c2s/c(=C/c3ccccc3)c(=O)n2C1c1ccc(OC)c(OC)c1 (stereo not given)	MazF activator 85
O=C(c1ccco1)N1CCN(C(=O)c2cc3c(s2)-c2ccccc2OC3)CC1	Mtb FBA inh 113
COc1ccc(NC(=O)COC(=O)CCc2ccc(S(=O)(=O)N3CCOCC3)cc2)c(OC)c1	none
CCN(CC)c1ccc(C=Nc2ccc(OC)c(S(=O)(=O)N3CCOCC3)c2)c(O)c1	GDH-TPI inh 32.3
O=C(N/N=C/c1ccc([N+](=O)[O-])o1)c1cn(-c2ccccc2)nc1-c1ccc(Cl)cc1	none
COc1cc(/C=C/C(=O)OCC(=O)N2CCc3ccccc3C2)ccc1O	GDH-TPI inh 56.7
Cc1noc(NS(=O)(=O)c2ccc(N/C=C\C(=O)c3ccncc3)cc2)c1C	none
COc1cc(OC)cc(C(=O)Nc2cc(-c3cn4cccnc4n3)ccc2C)c1	Mtb FBA inh active
COC(=O)[C@]12C[C@H](CC(=O)NCc3ccccc3)C(=O)N(Cc3cccc4ccccc34)C1=C[C@H](C(C)(C)C)O[C@@H]2C	none (no result: GDH-TPI inh, Mtb FBA inh, MazF activator, Mtb betalactam)
CC(=O)C1=C(O)C(=O)N(c2ccc(S(=O)(=O)Nc3nccs3)cc2)C1c1ccc(F)cc1 (stereo not given)	GDH-TPI inh 32
C=CCN1C(=O)[C@@H](CC(=O)NCc2ccc(C)o2)[C@]2(C(=O)OC)CCCCC=C12	none (no result: GDH-TPI inh, Mtb FBA inh, MazF activator, Mtb betalactam)
COc1ccc2c(c1)/C(=C\c1cccc(/C=C3/C(=O)Nc4ccc(OC)cc43)n1)C(=O)N2	GDH-TPI inh 33 (no result: Mtb betalactam)

Source: PubChem (several laboratories)
